Bioassay records: PubChem, Paczesny and Yang Labs, IUPUI and University of Michigan
ST2 inh – IL1RL1 inhibition | hit rate 2.3% among 78,000 | inhibition, % for hits at 17 µM | Q01638 | AlphaLISA ST2-Fc/biotin-IL-33 interaction, 1 h; in the data active means inhibition above about 30%
Target sequence (Q01638 whole entry, looked up): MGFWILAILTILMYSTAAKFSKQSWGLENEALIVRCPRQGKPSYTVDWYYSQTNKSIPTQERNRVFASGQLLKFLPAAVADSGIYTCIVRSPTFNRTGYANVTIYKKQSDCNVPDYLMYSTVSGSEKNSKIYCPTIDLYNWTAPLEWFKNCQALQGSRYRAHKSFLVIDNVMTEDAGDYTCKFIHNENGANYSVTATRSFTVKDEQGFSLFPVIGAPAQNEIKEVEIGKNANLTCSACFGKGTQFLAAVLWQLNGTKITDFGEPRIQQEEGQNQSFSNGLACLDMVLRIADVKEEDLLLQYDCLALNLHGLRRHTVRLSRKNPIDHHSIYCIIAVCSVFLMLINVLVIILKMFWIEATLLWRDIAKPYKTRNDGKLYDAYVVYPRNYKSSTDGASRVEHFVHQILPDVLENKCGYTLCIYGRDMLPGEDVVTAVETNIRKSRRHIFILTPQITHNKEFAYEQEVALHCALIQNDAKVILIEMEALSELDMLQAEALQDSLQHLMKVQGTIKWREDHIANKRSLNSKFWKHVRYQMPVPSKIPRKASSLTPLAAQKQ
Numbers stand for hits; ! = a repeat was not active. The full list was thinned out, with hits kept by preference.

CC(=O)N[C@H]1CC[C@]2(C)CC[C@@H]([C@H](C)C(=O)NCCN3CCCC3)[C@H](O)[C@H]2[C@@H]1C was read as ST2 inh inactive.
`Cc1ccc(S(=O)(=O)n2cccc2)cc1` gave ST2 inh inactive.
Screening COc1nc2ccccc2cc1-c1cnccc1N returned ST2 inh inactive.
`CCOc1ccc(OCCSc2nc3ccccc3n2CC(N)=O)cc1` gave ST2 inh inactive.
Cc1ccc(C(N)=NC(=NS(=O)(=O)c2ccccc2)c2ccccc2)cc1 was read as ST2 inh inactive.
C=C1C(=O)O[C@@H]2C[C@]3(C)[C@@H](CCC(C)O)[C@@H]3C[C@H]12 (some centres not stated) was read as ST2 inh inactive.
COc1ccc(C(=O)N(c2ccc(C(C)C)cc2)C2C=CS(=O)(=O)C2)cc1OC (configuration not stated) was read as ST2 inh inactive.
For O=C(NC1CCN(Cc2ccccc2)CC1)c1cn(CC2CCCO2)nn1 (configuration not stated) the results were ST2 inh inactive.
`Cc1ccc(OCC(N)=O)c(-c2cccc3[nH]ccc23)c1` gave ST2 inh inactive.
For CCC(Sc1nc2c(cc1C#N)CCCCC2)C(=O)Nc1cc(C)on1 (configuration not stated) the results were ST2 inh 30%.
For CC1CCCC(NC(=O)c2cc3cc4ccc(Cl)cc4nc3o2)C1C (configuration not stated) the results were ST2 inh 30%.
For COc1cccc(-c2nnnn2[C@H]2CO[C@H]3[C@@H]2OC[C@@H]3NC(=O)c2ccc(C(F)(F)F)cc2)c1 the results were ST2 inh inactive.
`Brc1ccc(C2=CSC3=NCCN23)cc1` gave ST2 inh inactive.
`CN1C[C@@H](NS(=O)(=O)c2ccccc2)C[C@H]1c1nc(Cc2ccccc2)no1` gave ST2 inh inactive.
For COc1ccc(-n2c(=O)c3c(n4cnnc24)-c2ccccc2CC32CCCC2)cc1 the results were ST2 inh inactive.
`Cc1ccc(NC(=O)c2cccc([N+](=O)[O-])c2)cc1C` gave ST2 inh inactive.
For CCOc1cc(C(=O)Nc2c(-c3cccs3)nc3ccccn23)cc(OCC)c1OCC the results were ST2 inh inactive.
COc1ccc(C(=O)ON=C2c3ccccc3-c3ccccc32)cc1 was read as ST2 inh 40%.
CC(=O)c1ccc(NC(=O)O[C@@H]2CO[C@H]3[C@@H]2OC[C@@H]3NC(=S)Nc2cccc(C#N)c2)cc1 was read as ST2 inh inactive.
Screening CN(C)c1ccc(/C=C2\N=C(c3ccccc3Br)OC2=O)cc1 returned ST2 inh 41.0%.
`O=C(Nc1cc(Cl)c(Cl)cc1Cl)c1cccs1` gave ST2 inh inactive.
Screening O=C(NC1CCCCC1)O[C@@H]1CO[C@H]2[C@@H]1OC[C@@H]2n1nnnc1-c1ccccc1 returned ST2 inh 39.0%.
`COc1cccc(NC(=O)/C(C#N)=C\c2cn(Cc3ccc(C)cc3)c3ccccc23)c1` gave ST2 inh 30.0%.
`COc1ccc(NS(=O)(=O)c2ccc([N+](=O)[O-])cc2)cc1Cl` gave ST2 inh inactive.
O=[N+]([O-])c1ccc(-c2nc(NCCCO)c3ccccc3n2)cc1 was read as ST2 inh inactive.
CCOC(=O)Cn1c(=O)n(-c2ccc(C)c(C)c2)c2nc(-c3ccc(C)c(C)c3)nc(C(N)=O)c21 was read as ST2 inh inactive.
Screening O=C(C1CCCN1S(=O)(=O)c1cccc2nsnc12)N1CCCCC1 (configuration not stated) returned ST2 inh inactive.
Screening CC(=O)Nc1ccc(S(=O)(=O)Nc2ccc(C(F)(F)F)cc2[N+](=O)[O-])cc1 returned ST2 inh inactive.
Screening CCS[C@H]1CCN2C(=O)c3cc(-c4cc(Cl)ccc4OC)ccc3NC(=O)[C@H]12 returned ST2 inh inactive.
`O=C(O)CNS(=O)(=O)c1ccc2c(c1)OCCO2` gave ST2 inh inactive.
For CCOc1ccc(C(=O)Nc2ccc(OC)cc2OC)cc1[N+](=O)[O-] the results were ST2 inh inactive.
`Cn1ccnc1CN(C(=O)C(O)c1ccc(C(F)(F)F)cc1)C1CC1` (configuration not stated) gave ST2 inh inactive.
O=[N+]([O-])c1cc(CN2CCOCC2)ccc1O was read as ST2 inh inactive.
`Brc1ccc(-c2ncnn2-c2ccc(Br)nc2)cc1` gave ST2 inh inactive.
`Cc1nc2ccccc2n1C(=O)c1ccccc1Br` gave ST2 inh inactive.
Cc1cc(NC(=O)Cn2c(=O)n(-c3ccc(C)c(C)c3)c(=O)c3c4c(sc32)CCC4)n[nH]1 was read as ST2 inh inactive.
O=C(Nc1ccc(F)c(Cl)c1)c1cc2c(=O)n3ccccc3nc2s1 was read as ST2 inh inactive.
For Cc1c(C)n(CC(O)CN2CCOCC2)c2ccccc12 (configuration not stated) the results were ST2 inh inactive.
`COc1ccccc1Cc1nc(-c2ccc([N+](=O)[O-])cc2)no1` gave ST2 inh 30.0%.
Screening CCN1CCN(C(=O)c2ccccc2NC(=O)c2ccc(Br)cc2)CC1 returned ST2 inh inactive.
CSCC(=O)N[C@H]1CCN2C(=O)N(c3ccc(C(C)C)cc3)C(=O)[C@@H]2C1 was read as ST2 inh 52.0%.
`CC1CCc2oc3cc([N+](=O)[O-])cc([N+](=O)[O-])c3c2C1` (configuration not stated) gave ST2 inh 59%.
Screening CCCCN(CC)CCNC(=O)c1cc2cc3ccc(Cl)cc3nc2o1 returned ST2 inh inactive.
`CC1(C)CC(=O)C2=C(C1)Nc1cc(C(=O)c3ccccc3)ccc1NC2c1cccs1` (configuration not stated) gave ST2 inh inactive.
Screening Cc1nc2c(ccc3nc(NC(=O)c4cccc(F)c4)sc32)s1 returned ST2 inh inactive.
For Cc1onc(C(=O)N2CCCN(Cc3ccc(F)cc3)C(C(C)C)C2)c1CO (configuration not stated) the results were ST2 inh inactive.
For O=C(CCC1CCN(Cc2cccc3ncccc23)CC1)N1CCN(c2ccccc2)CC1 the results were ST2 inh inactive.
CCN(Cc1cnc2ccccc2c1)Cc1c(C)nn(CC)c1C was read as ST2 inh inactive.
`COc1ccc(/C=N\OCc2nc3c4c5c(sc4ncn3n2)CCCCC5)cc1OC` gave ST2 inh inactive.
COc1ccc(S(=O)(=O)N2CCC(C(=O)Nc3ccc4c(c3)OCO4)CC2)cc1 was read as ST2 inh inactive.
For O=C(N[C@H]1CCN2C(=O)N(c3cccc(C(F)(F)F)c3)C(=O)[C@@H]2C1)c1ccncc1 the results were ST2 inh 56%.
Screening Cc1nc(-c2ccc(C(N)=O)cc2)cs1 returned ST2 inh inactive.
Screening COc1cccc(OC)c1CNC1COc2c(cccc2OC)C1 (configuration not stated) returned ST2 inh inactive.
For Cc1ccc(-n2ncc3c(NC(C)(C)C)ncnc32)c(C)c1 the results were ST2 inh inactive.
CC(C)c1cc(C(=O)N2CCC(n3nccc3NC(=O)C(C)(C)C)CC2)on1 was read as ST2 inh inactive.
`Cc1ccc(NC(=O)CCN2C(=O)S/C(=C\c3ccccc3)C2=O)cc1` gave ST2 inh inactive.
For CCN(CC)CCNC(=O)CN1C(=O)COc2ccc(C)cc21 the results were ST2 inh inactive.
`COc1cc(/C=C2\N=C(SC)SC2=O)cc(OC)c1OC` gave ST2 inh 30%.
For CCOC(=O)c1c(C)n(-c2ccc(OCC)cc2)c2ccc(OC)cc12 the results were ST2 inh inactive.
`CCn1nc(C)c(NC(=O)CN2CCCC2c2cc(C(C)C)on2)c1C` (configuration not stated) gave ST2 inh inactive.
Screening CN(C)c1nc2c(c(-c3ccccc3CN3CCOCC3)n1)CCCC2 returned ST2 inh inactive.
CCCOc1ccc(N2C(=O)CC(N3CCSCC3)C2=O)cc1 (configuration not stated) was read as ST2 inh inactive.
For C=CCSc1nnc2c(n1)OC(c1ccc(OC)cc1OC)N(C(C)=O)c1ccccc1-2 (configuration not stated) the results were ST2 inh 30%.
